Shown are actives, neighbours in structure and some others; about 3.1% of the full set was active somewhere.
Mcl1-Bid inh – disrupts binding of human Mcl-1 to Bid peptide | TR-FRET Mcl-1/Bid-Dy647 peptide binding, 1536-well | inhibition, % at 21.7 µM | Q07820 | 220,000 tested, 0.97% active;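 active = compounds that cut the binding signal by more than half at the single screening dose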;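 note: His-tagged Mcl-1 with europium anti-His antibody binding Bid BH3 peptide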
Target sequence (Q07820 whole entry, looked up): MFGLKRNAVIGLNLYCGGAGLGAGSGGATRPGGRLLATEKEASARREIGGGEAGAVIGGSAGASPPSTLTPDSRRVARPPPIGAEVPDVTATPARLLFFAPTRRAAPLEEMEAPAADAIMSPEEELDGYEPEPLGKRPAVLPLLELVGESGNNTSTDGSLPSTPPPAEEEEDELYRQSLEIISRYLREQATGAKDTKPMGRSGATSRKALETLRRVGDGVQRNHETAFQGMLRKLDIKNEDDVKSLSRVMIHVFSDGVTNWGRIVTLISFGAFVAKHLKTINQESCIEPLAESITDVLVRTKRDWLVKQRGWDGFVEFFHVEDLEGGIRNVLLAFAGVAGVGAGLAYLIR
14-3-3 Bad PPI – disrupts binding of bovine 14-3-3 zeta to phospho-Bad peptide; 220,000 tested, 0.71% active; AID 781; inhibition, % at 21.7 µM; TR-FRET 14-3-3zeta/Dy647-pBad peptide displacement, 1 h;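 active = inhibition above about 70%, limit read from the data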
Target sequence (P63103 whole entry, looked up): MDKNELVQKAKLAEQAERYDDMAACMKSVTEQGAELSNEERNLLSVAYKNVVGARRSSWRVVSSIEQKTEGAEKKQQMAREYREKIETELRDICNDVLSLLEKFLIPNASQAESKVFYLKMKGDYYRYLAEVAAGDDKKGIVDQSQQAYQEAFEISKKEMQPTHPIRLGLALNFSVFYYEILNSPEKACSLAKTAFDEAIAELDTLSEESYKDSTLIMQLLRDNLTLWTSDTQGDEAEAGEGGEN
Mcl1-Noxa inh – Mcl-1/Noxa interaction inhibition; Q07820; AID 1022; inhibition, % at 21.7 µM; TR-FRET Mcl-1/Noxa peptide binding, 2 h; 220,000 tested, 1.5% active;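 active = compounds that cut the protein-peptide binding signal by more than 50% relative to plate controls in a single-dose test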;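 note: His-tagged Mcl-1 with rhodamine Noxa BH3 peptide and terbium anti-His antibody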
Bim-Mcl-1 – disrupts Bim peptide binding to human Mcl-1. Bead-based flow cytometry, Bim peptide-Mcl-1 binding. inhibition, % at 10 µM. 190,000 tested, 0.1% active. AID 1009; in the data active = inhibition above about 40%
p47phox inh – inhibitors of human p47phox binding; P14598; p47phox/p22phox peptide binding, fluorescence polarization, 2 h; inhibition, % at 24.7 µM; 220,000 tested, 0.53% active; AID 1274;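 active = inhibition above about 30%, limit read from the data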
Hits are given with their value; n = inactive; x = no result given; ! = not active in a repeat; [ ] = dose if it differs, or a comment.

SMILES	Mcl1-Bid inh	14-3-3 Bad PPI	Mcl1-Noxa inh	Bim-Mcl-1	p47phox inh
Cc1c([N+](=O)[O-])c(C/C=N/O)nn1C	n	n	n	x	n
COC(=O)c1ccccc1NC(=O)COC(=O)c1ccc(C)c(NC(=O)c2ccco2)c1	n	88.5[fluorescence artefact?]	n	n	n
CCOc1ccc(NC(=S)C(C#N)=C2N(C)c3ccccc3N2C)cc1	n	n	n	n	n
Cc1ccc(S(=O)(=O)CCC(=O)OCC(=O)NCc2ccc(Cl)cc2)cc1	n	n	n	n	n
CN1CCN(C2=C(Cl)C(=O)C(c3cnc(N4CCCCC4)s3)=C(Cl)C2=O)CC1	79	83[fluorescence artefact?]	98	n	48
COc1ccc(NC(=O)c2[nH]ncc2[N+](=O)[O-])cc1	80.2	n	n	n	n
CCOc1ccc(NC(=O)Nc2ccc3c(c2)N(C)C(=O)CS3)cc1	n	n	n	n	n
O=C(N/N=C\CCc1ccccc1)c1ccco1	n	n	n	n	n
COc1cc(Cl)c(C)cc1NC(=O)CSc1cc(Cl)ccc1Cl	n	n	56	n	n
O=[N+]([O-])C1=CC=C2C(=NC3(CCCCC3)N2O)C1=NC1CCCCC1	n	n	n	n	48
Cc1cccc(Oc2coc3cc(OC(=O)c4cncc(Br)c4)ccc3c2=O)c1	n	n	n	n	86.9
CCCCCOC(=O)CSc1nnc(-c2cc(OC)c(OC)c(OC)c2)o1	n	n	n	n	31.1
O=C(Nc1nccs1)c1ccc(-c2ccc([N+](=O)[O-])cc2)o1	n	n	65.5	n	n
O=C(NCC1CC1)c1ccc(Nc2nc3ccc(Br)cc3[nH]2)cc1	n	n	52.1	n	n
COc1cccc(-n2c(SCc3cc(=O)oc4cc(O)c(O)cc34)nc3ccccc3c2=O)c1	n	n	100	n	n
O=C1CSC(=Nc2ccccc2)N1	n	n	n	n	n
Cc1[nH]n(-c2ccccc2)c(=O)c1/C=N/NC(=O)c1cccc([N+](=O)[O-])c1	n	n	n	n	n
COc1cc2c(cc1OC)CN(Cc1cccs1)CC2	n	73.8	n	n	n
CC(=O)Nc1scc(-c2ccccc2)[n+]1-c1ccc(C)cc1	n	n	n	n	n
COc1ccccc1NC(=O)N1CCC(c2nc3ccccc3o2)CC1	n	n	n	n	n
CCN(CC)c1ccc(C(=O)OCC(=O)Nc2ccc3[nH]c(=O)[nH]c3c2)cc1	n	n	54.6	n	n
CC(=O)Nc1ccc(S(=O)(=O)NC2(C(F)(F)F)C(=O)Nc3c2c(=O)[nH]c(=O)n3Cc2ccco2)cc1 (stereo not drawn)	n	n	56	n	n
CCCCN(CCCC)CCn1cnc2c([nH]c3ccc(OC)cc32)c1=O	n	n	55	n	n
O=c1/c(=C\c2cccc(O)c2)sc2nc(-c3ccccc3)c(-c3ccccc3)n12	n	n	n	x	n
O=C(CCCc1nc2ccccc2s1)Nc1ccc(N2CCOCC2)cc1	n	n	n	n	n
SMILES	Mcl1-Bid inh	14-3-3 Bad PPI	Mcl1-Noxa inh	Bim-Mcl-1	p47phox inh
Cc1ccc2c(c1)c1cccc3c1n2CCN3CCC(N)=O	n	n	67	n	n
Nc1cnc(CNc2ccccc2Cl)cn1	n	n	n	x	n
O=C1CNC(=S)N1CCc1ccccc1Cl	n	n	n	x	n
O=[N+]([O-])c1cc(/C=N\O)ccc1Oc1ccc(F)cc1	n	84.5	n	n	n
CCCCCc1nc2sc3c(c2c(=O)n1NC(=O)c1ccc([N+](=O)[O-])cc1)CC(C)(C)OC3	n	n	n	n	n
CN(C)c1ccc(/C=C2\SC(=O)N(CC(O)Cn3c4ccccc4c4ccccc43)C2=O)cc1 (stereo not drawn)	n	n	n	n	n
C=CCOC(=O)C1=C[C@H](C2CC2)[C@@H](CCCO)[C@H](OCC)O1	n	n	n	n	x
CC1(C)NC(=O)N(CCOCCOc2ccccc2-c2ccccc2)C1=O	n	n	n	n	n
Cc1cccc(N2CCN(C(=O)c3cccc(N4C(=O)C5CC=CC(C)C5C4=O)c3)CC2)c1C (stereo not drawn)	n	x	n	n	n
O=C(CSc1ccccc1)Nc1ccc(C(=O)Nc2ccc(O)cc2)cc1	n	n	n	n	n
Cc1nc(N2CCN(c3ccccc3)CC2)[nH]c(=O)c1Cc1ccccc1	n	92	n	n	n
CCc1[nH]c(=S)c(C#N)c2c1CCCC2	n	n	59	n	n
O=C(Cn1[nH]c(=O)c2ccccc2c1=O)OCC(=O)N1CCc2ccccc2C1	83.0	n	n	n	n
Cc1ccccc1OCC(=O)N/N=C/c1ccccn1	n	n	n	64	n
C=C(C)C1CC=C(C)/C(=N/NC(=O)c2ccc(NC(=O)c3cccc(C)c3)cc2)C1 (stereo not drawn)	n	n	n	n	37
CCOc1cccc(/C(O)=C2/C(=O)C(=O)N(Cc3ccco3)C2c2ccncc2)c1 (stereo not drawn)	n	74.5	n	n	n
COc1ccc(NS(=O)(=O)c2ccc(-c3n[nH]c(=S)n3Cc3ccccc3)cc2)cc1	n	n	n	x	n
Cc1nn(-c2ccccn2)c2c1C(=O)C(Br)CC2 (stereo not drawn)	n	n	55	n	n
COc1ccc(NS(=O)(=O)c2cccc(C(=O)N/N=C/c3ccc4c(c3)OCCO4)c2)cc1	64.8	n	n	n	31.3
O=C(N/N=C/c1ccc2ncccc2c1)c1ccco1	n	n	52	n	n
Cc1ccc(-n2c(O)c(C=NC3CCS(=O)(=O)C3)c3ccccc3c2=O)c(C)c1 (stereo not drawn)	n	n	n	x	n
CCCN1C(=O)/C(=C/c2nc3ccccc3c(=O)[nH]2)c2ccccc21	n	n	n	n	n
Cc1ccc(-c2noc(-c3ccccc3C(=O)N3CCN(C)CC3)n2)cc1	71	n	n	n	n
C=C(C)C1CC=C(C)/C(=N/NC(=O)c2cccc([N+](=O)[O-])c2)C1 (stereo not drawn)	n	n	n	n	n
CC(C)(Oc1ccc(Cl)cc1)C(=O)N(Cc1ccccc1)c1ccccn1	n	n	n	n	n
SMILES	Mcl1-Bid inh	14-3-3 Bad PPI	Mcl1-Noxa inh	Bim-Mcl-1	p47phox inh
CNc1nc(-c2ccccc2)[n+](-c2ccc(C)cc2)s1	n	n	n	n	94
O=C(CSc1nnc(-c2ccc(C(F)(F)F)cn2)s1)c1ccccc1	n	n	n	x	n
Cc1cccc2cc(CN(Cc3ccc(F)cc3)C(=O)N(C)C)c3nnnn3c12	n	n	n	n	n
Cc1[nH]c2ccccc2c1/C=C/c1nc2ccccc2c(=O)[nH]1	64	82	74	x	n
CCc1nnc(NC(=O)CSc2nnc(-c3ccco3)n2C)s1	n	n	n	n	n
Cc1cc(C)n(CCc2nc(-c3ccco3)cs2)n1	n	n	53	n	n
CN1C(=O)/C(=C/c2cn(CC(=O)NCc3ccco3)c3ccccc23)NC1=S	n	n	72.7	n	n
Cc1ccc(C)c2nc3sc(C(=O)N4CCOCC4)c(N)c3cc12	n	n	60.4	n	n
O=C(NCc1cccnc1)c1csc2c1CCCC2	n	n	n	n	n
